Whole data set: some 5,400 compounds, median “IFI” near 2, cut for the highest 2% near 22. This excerpt belongs to a sample that is enriched for the highest values.

This test is described as follows: NOVARTIS: Inhibition Frequency Index (IFI) - the number of HTS assays where a compound showed > 50% inhibition/induction, expressed as a percentage of the number of assays in which the compound was tested. Format: functional.
`CCC1CC2CCC(O2)C(C)C(=O)OC(C)CC2CCC(O2)C(C)C(=O)OC(CC)CC2CCC(O2)C(C)C(=O)OC(C)CC2CCC(O2)C(C)C(=O)O1` (stereo not given): the IFI came to 24.1%. `CC[C@H]1CN2CC[C@@H]1C[C@@H]2[C@@H](O)c1ccnc2ccc(OC)cc12` gave an IFI of 2.16%. To `Nc1ccc(C(=O)NN=Cc2cccc([N+](=O)[O-])c2)cc1` belongs 0%.

`CCN1C(=Cc2sc3ccccc3[n+]2CC)[Se]c2ccccc21` gave an IFI of 22.6%.

The compound `C/C(=C\c1csc(C)n1)[C@@H]1C[C@@H]2O[C@@H]2CCC[C@H](C)C(O)[C@@H](C)C(=O)C(C)(C)[C@@H](O)CC(=O)O1` (stereo not given in full) had an IFI of 6.9%. `CCC1CN2CCc3cc(OC)c(OC)cc3C2CC1CC1NCCc2cc(OC)c(OC)cc21` (stereo not given) gave an IFI of 33.3%. The compound `C=C[C@H]1CN2CC[C@H]1C[C@H]2[C@H](OC(C)=O)c1ccnc2ccccc12` displayed an IFI of 1.89%. The compound `CC[C@H]1CN2CCc3cc(OC)c(OC)cc3[C@@H]2C[C@@H]1C[C@@H]1NCCc2cc(OC)c(OC)cc21` returned an IFI of 37%.

With `c1ccc(-c2nn(-c3ccccc3)[n+](-c3ccccc3)n2)cc1`, the IFI stood at 11.2%. With `Oc1ccccc1C=Nc1ccccc1[Te]c1ccccc1N=Cc1ccccc1O`, the IFI was 8.21%. With `CS/C(Cl)=C(/NC(C)=O)[P+](c1ccccc1)(c1ccccc1)c1ccccc1`, the IFI worked out at 5.34%. To `CCCCCCCc1cc(O)c2c3c(c(=O)oc2c1)CCC(C)C3` (stereo not given) belongs 0%; to `Cn1ncnc2c(=O)n(C)c(=O)nc1-2`, 26.7%; to `CO/C(=C\C(N)=O)C(C)C(/C=C/c1csc(-c2csc(C(C)/C=C/C=C/C(C)C)n2)n1)OC` (stereo not given), 11.5%. On to `CCN(CC)S(=O)(=O)c1ccc(C(=O)c2c(C)c(C(=O)C(F)(F)F)c3ccccn23)cc1`, for which the IFI is 3.12%.

For the compound `CC1=CC(=O)OC[C@]23C[C@H](O)C(C)=C[C@H]2O[C@@H]2C[C@@H](OC(=O)C=CC=CC(=O)OCC1)[C@@]3(C)[C@]21CO1`, the IFI came to 22.6%. The compound `CCOc1ccc2nccc([C@@H](O)[C@@H]3C[C@@H]4CCN3C[C@@H]4CC)c2c1` registered an IFI of 3.82%. `CCN1C(=O)N(CC(N)=O)C(=O)C12CCN(Cc1ccc(N(C)c3ccccc3)cc1)CC2`: the IFI amounted to 3.85%. In turn, `C=C[C@H]1CN2CC[C@H]1C[C@H]2[C@H](OC(=O)CC)c1ccnc2ccccc12` had an IFI of 1.87%. To `COc1cc(CN2CC3CC(C2)c2cccc(=O)n2C3)ccc1O` (stereo not given) belongs 0%; to `O=C(Nc1ccc(Oc2ccc(OC(F)(F)F)cc2)cc1)C1CC1`, 1.57%; to `CC1=CC[C@@H](/C(C)=C/c2csc(C)n2)OC(=O)C[C@H](O)C(C)(C)C(=O)[C@H](C)[C@@H](O)[C@@H](C)CCC1`, 5.66%. On to `Cc1nc2ccccc2c(=O)n1-c1ccc([N+](=O)[O-])cc1`, for which the IFI came out at 0%. To `CNC1CC2OC(C)(C1OC)n1c3ccccc3c3c4c(c5c6ccccc6n2c5c31)C(=O)NC4O` (stereo not given) belongs 28.6%; to `Cc1ccc(O)c(C(=O)c2c[nH]c(-c3nc4ccccc4[nH]3)c2)c1`, 0%. Regarding `Cc1n(-c2ccccc2)c2c([n+]1C)C(=O)c1ccccc1C2=O`, the IFI is 33.3%. To `COc1cc2c3c(c4cc(OC)c(OC)cc4c2cc1OC)CN1CCC[C@@H]1C3` belongs 5.26%; to `OC1(c2ccc(Br)cc2)CCN(C2CCN(CCc3ccccc3)CC2)CC1`, 4.1%.

With `CCOC(=O)CN(N=O)C1=C(N2CC2)C(=O)c2ccccc2C1=O`, the IFI was 30.8%.

Regarding `CC(=O)N(C1=C(N(C)C)C(=O)c2ccccc2C1=O)c1cccc(Cl)c1`, the IFI stood at 7.14%.

Consider `COC1=CC(C)=C[C@@H](C)[C@@H](O)[C@H](C)CC(C)=CC=C[C@H](OC)[C@@H](C(C)C(O)[C@H](C)[C@@]2(O)C[C@@H](O)[C@H](C)[C@@H](C(C)C)O2)OC1=O` (stereo not given in full), for which the IFI is 19.6%. Regarding `Cc1ccc(CN2C3CCCC2CC(NC(=O)Nc2cccc(F)c2)C3)cc1` (stereo not given), the IFI came out at 1.32%.

Take `CC(=O)O[C@]1(C(C)=O)CCC2C3C=CC4=CC(=O)CC[C@]4(C)C3CC[C@@]21C` (stereo not given in full): the IFI came out at 2.33%.

`c1ccc(CCNC2CCN(Cc3ccccc3)CC2)cc1` returned an IFI of 0%. To `Cc1nc(Oc2ccc3ccc(=O)oc3c2)c2c3c(sc2n1)CCCCC3` belongs 0%. The compound `CC1CC2CCC(O2)C(C)C(=O)O[C@H](C)CC2CCC(O2)C(C)C(=O)OC(C)CC2CCC(O2)C(C)C(=O)O[C@H](C)CC2CCC(O2)C(C)C(=O)O1` (stereo not given in full) showed an IFI of 19.2%. Turning to `CC1(C)CN=C(NCc2ccccc2Cl)S1`, the IFI was found to be 0%. `CC[C@H]1CN2CCc3cc(OC)c(OC)cc3[C@@H]2C[C@@H]1C[C@H]1NCCc2cc(O)c(OC)cc21` registered an IFI of 32.3%.

Consider `COc1ccccc1-n1c(/C=C/c2cc(Br)ccc2O)nc2ccccc2c1=O`, for which the IFI stood at 8.06%. For `COc1cc2c(cc1O)CC[n+]1cc3c(OC)c(OC)ccc3cc1-2`, the IFI was found to be 0%. With `Cc1cc(N(C)C)cc(C)[n+]1OC(=O)N(c1ccccc1)c1ccccc1`, the IFI was 16.7%. On to `COc1ccc(C(Cc2ccccc2)NC2CN3CCC2CC3)cc1` (stereo not given), for which the IFI stood at 0%. In turn, `CC[C@@H]1CN2CC[C@H]1C[C@H]2[C@H](O)c1ccnc2ccc(OC)cc12` displayed an IFI of 1.32%. To `CC(=O)N(C1=C(N(C)C)C(=O)c2ccccc2C1=O)c1ccc(F)c(F)c1` belongs 23.1%; to `CC=C[C@H]1O[C@@](O)([C@H](C)C(O)C(C)[C@@H]2OC(=O)C(OC)=CC(C)=C[C@H](C)[C@H](O)[C@H](CC)[C@H](O)C(C)CC(C)=CC=C[C@H]2OC)C[C@@H](O[C@@H]2C[C@H](O)[C@@H](OC(N)=O)[C@H](C)O2)[C@@H]1C` (stereo not given in full), 15%.

Regarding `Cn1ccnc1C(=O)NNc1ncc(C(F)(F)F)cc1Cl`, the IFI was 13.3%. `O=C(NNC(=O)c1csnn1)c1ccc(Cl)cc1` came in with an IFI of 1%. `CC[C@H]1CN2CC[C@H]1C[C@H]2[C@H](O)c1ccnc2ccccc12` showed an IFI of 5.17%. `CCC(C)(O)C(=O)O[C@H]1C(=O)OC2CC3C(C)=C[C@H](O)[C@@H](O)[C@]3(C)C3C24CO[C@]3(O)[C@H](O)[C@H](C)C14` (stereo not given in full): the IFI turned out to be 7.69%.

The compound `C=CC12CCN(CC1)C(C(O)c1ccnc3ccc(OC)cc13)C2` (stereo not given) displayed an IFI of 0%.

Take `C/C=C1/C[C@H]2[C@@H](OC)Nc3cc(O)c(OC)cc3C(=O)N2C1`: the IFI is 28.6%.

In turn, `O=C1CN=C(c2ccccc2Cl)c2cc(Cl)ccc2N1Cc1cccc([N+](=O)[O-])c1` yielded an IFI of 1.92%.

`COc1ccc(Cn2cccc(C(=O)Nc3ccc(OC)cc3)c2=O)cc1` came in with an IFI of 5.26%. As to `C=C1[C@@H](C)[C@H]2[C@H](Cc3ccccc3)NC(=O)[C@]23C(OC(C)=O)C=C[C@@](C)(O)C(=O)[C@@H](C)CC=C[C@H]3[C@@H]1O` (stereo not given in full), the IFI stood at 6.9%. The compound `COC(=O)[C@]1(C)CC[C@]2(C)CC[C@]3(C)C4=CC=C5C(=CC(=O)C(O)=C5C)[C@]4(C)CC[C@@]3(C)[C@@H]2C1` displayed an IFI of 21.4%. To `C[C@@H]1C[C@@H](C)C(=O)[C@@H](C(O)CC2CC(=O)NC(=O)C2)C1` (stereo not given in full) belongs 23.4%. The value for `CC(=O)OC1(C)CC(C)C(=O)C(C(O)CC2CC(=O)NC(=O)C2)C1` (stereo not given) was 22.6%; that for `CC1CC(C)CC(C)C(O)C(C#N)=CC=CCC(C2CCCC2C(=O)O)OC(=O)CC(O)C(C)C1` (stereo not given) was 25.8%.

In the case of `Clc1cccc(CNC2CCN(CCc3ccccc3)CC2)c1`, the IFI amounted to 0.781%. The value for `C=CC1CN2CCC1CC2C(OC(=O)C1CC1)c1ccnc2ccccc12` (stereo not given) was 0%. On to `CN1C[C@@H](CSc2ccccn2)C=C2c3cccc4[nH]cc(c34)C[C@H]21`, for which the IFI amounted to 4.88%. To `Cc1onc(O)c1CC(N)C(=O)O` (stereo not given) belongs 0%; to `O=C1Cc2ccccc2C(=C2CCNCC2)c2ccsc21`, 0%.

`C[C@@H]1C[C@H]2CC[C@H](O2)[C@H](C)C(=O)O[C@@H](C)C[C@@H]2CC[C@@H](O2)[C@@H](C)C(=O)O[C@H](C)C[C@H]2CC[C@@H](O2)[C@H](C)C(=O)O[C@@H](C)C[C@@H]2CC[C@@H](O2)[C@@H](C)C(=O)O1` returned an IFI of 12.5%. For `CCC(=O)OC(C(C)C(=O)O)C(C)C1OC2(CCC(C)(C3CCC(C)(C4OC(C5OC(O)(CO)C(C)CC5C)CC4C)O3)O2)CC(O)C1C` (stereo not given), the IFI was 8.62%.

With `CC[C@@]1(O)C[C@H](O[C@@H]2CC(N(C)C)[C@@H](O[C@@H]3C[C@@H](O)[C@@H](O[C@@H]4CCC(=O)[C@@H](C)O4)C(C)O3)[C@@H](C)O2)c2c(cc3c(c2O)C(=O)c2c(O)ccc(O)c2C3=O)[C@H]1C(=O)OC` (stereo not given in full), the IFI turned out to be 21.4%. `CC=C[C@H]1O[C@@](O)([C@@H](C)C(O)C(C)[C@H]2OC(=O)C(OC)=CC(C)=C[C@@H](C)[C@H](O)C(CC)[C@@H](O)[C@H](C)CC(C)=CC=C[C@@H]2OC)C[C@@H](O[C@H]2C[C@@H](O)[C@H](OC(N)=O)[C@@H](C)O2)[C@@H]1C` (stereo not given in full) registered an IFI of 17.5%. The value for `O=C(NNc1cccc(F)n1)C(F)(F)F` was 1.25%. The value for `O[C@@]1(c2cc3ccccc3s2)CN2CCC1CC2` was 1.63%; that for `CN1CCc2cc3c(c4c2C1Cc1ccccc1-4)OCO3` (stereo not given) was 6.17%. The compound `CC(Cc1ccccc1)NCc1ccccc1O` (stereo not given) showed an IFI of 3.12%. To `C=C[C@H]1CN2CC[C@H]1C[C@H]2[C@H](OC(=O)CCCC)c1ccnc2ccccc12` belongs 4.59%; to `COc1ccc2c(c1)CC1c3c(cc4c(c3-2)OCO4)CCN1C` (stereo not given), 25%. To `C=C[C@H]1CN2CC[C@H]1C[C@@H]2[C@@H](OC(=O)C(C)C)c1ccnc2ccccc12` belongs 1.67%. With `NC(=O)Oc1ccc(Cc2ccccc2)cc1`, the IFI was determined as 0%.

Take `CCn1nc(/C=C/c2ccccc2)nc2c(=O)n(C)c(=O)nc1-2`: the IFI was determined as 16.7%. Take `COc1ccc(C=NNc2ccnc3cc(Cl)ccc23)cc1`: the IFI amounted to 4.8%. Consider `Cc1c2ccccc2c(C)c2ccccc12`, for which the IFI was determined as 3.76%. Regarding `Cc1nc2c(=O)n(C)c(=O)nc-2n(C)n1`, the IFI turned out to be 25%.

As for `C[n+]1c2n(c3ccccc31)N=C(c1ccccc1)C[Se]2`, the IFI came out at 3.7%. The value for `COc1ccc(NC2=C(N3CCCCC3)C(=O)c3ccccc3C2=O)cc1` was 18.7%; that for `CNCC(O)c1ccc(Cl)c(Cl)c1` (stereo not given) was 0%; that for `CC(C)[C@@]1(NC(=O)[C@@H]2C[C@@H]3c4cccc5[nH]cc(c45)C[C@H]3N(C)C2)O[C@@]2(O)[C@@H]3CCCN3C(=O)[C@H](CC3CCCCC3)N2C1=O` was 9.52%. Compound `CC(=O)N(C1=C(N(C)C)C(=O)c2ccccc2C1=O)c1cccc(F)c1` displayed an IFI of 15.4%. Consider `CC(C)N1CC=C(c2c[nH]c3ccccc23)CC1`, for which the IFI was 0%.
